# Measurements taken from ChEMBL document CHEMBL1201862, “PubChem BioAssay data set” (2004).
# These assays gave more results; the selection is not random.
# Biological target: Huntingtin (Homo sapiens) (UniProt P42858)
# Test: qHTS Assay Multiplex Screening to Identify Dual Action Probes in a Cell Model of Huntington: Cytoprotection (Protease release). [Related pubchem assays: 1482, 1471, 1688 ]; call rule not given here
# Type: functional
# Chain of Huntingtin (Homo sapiens) (P42858 whole entry): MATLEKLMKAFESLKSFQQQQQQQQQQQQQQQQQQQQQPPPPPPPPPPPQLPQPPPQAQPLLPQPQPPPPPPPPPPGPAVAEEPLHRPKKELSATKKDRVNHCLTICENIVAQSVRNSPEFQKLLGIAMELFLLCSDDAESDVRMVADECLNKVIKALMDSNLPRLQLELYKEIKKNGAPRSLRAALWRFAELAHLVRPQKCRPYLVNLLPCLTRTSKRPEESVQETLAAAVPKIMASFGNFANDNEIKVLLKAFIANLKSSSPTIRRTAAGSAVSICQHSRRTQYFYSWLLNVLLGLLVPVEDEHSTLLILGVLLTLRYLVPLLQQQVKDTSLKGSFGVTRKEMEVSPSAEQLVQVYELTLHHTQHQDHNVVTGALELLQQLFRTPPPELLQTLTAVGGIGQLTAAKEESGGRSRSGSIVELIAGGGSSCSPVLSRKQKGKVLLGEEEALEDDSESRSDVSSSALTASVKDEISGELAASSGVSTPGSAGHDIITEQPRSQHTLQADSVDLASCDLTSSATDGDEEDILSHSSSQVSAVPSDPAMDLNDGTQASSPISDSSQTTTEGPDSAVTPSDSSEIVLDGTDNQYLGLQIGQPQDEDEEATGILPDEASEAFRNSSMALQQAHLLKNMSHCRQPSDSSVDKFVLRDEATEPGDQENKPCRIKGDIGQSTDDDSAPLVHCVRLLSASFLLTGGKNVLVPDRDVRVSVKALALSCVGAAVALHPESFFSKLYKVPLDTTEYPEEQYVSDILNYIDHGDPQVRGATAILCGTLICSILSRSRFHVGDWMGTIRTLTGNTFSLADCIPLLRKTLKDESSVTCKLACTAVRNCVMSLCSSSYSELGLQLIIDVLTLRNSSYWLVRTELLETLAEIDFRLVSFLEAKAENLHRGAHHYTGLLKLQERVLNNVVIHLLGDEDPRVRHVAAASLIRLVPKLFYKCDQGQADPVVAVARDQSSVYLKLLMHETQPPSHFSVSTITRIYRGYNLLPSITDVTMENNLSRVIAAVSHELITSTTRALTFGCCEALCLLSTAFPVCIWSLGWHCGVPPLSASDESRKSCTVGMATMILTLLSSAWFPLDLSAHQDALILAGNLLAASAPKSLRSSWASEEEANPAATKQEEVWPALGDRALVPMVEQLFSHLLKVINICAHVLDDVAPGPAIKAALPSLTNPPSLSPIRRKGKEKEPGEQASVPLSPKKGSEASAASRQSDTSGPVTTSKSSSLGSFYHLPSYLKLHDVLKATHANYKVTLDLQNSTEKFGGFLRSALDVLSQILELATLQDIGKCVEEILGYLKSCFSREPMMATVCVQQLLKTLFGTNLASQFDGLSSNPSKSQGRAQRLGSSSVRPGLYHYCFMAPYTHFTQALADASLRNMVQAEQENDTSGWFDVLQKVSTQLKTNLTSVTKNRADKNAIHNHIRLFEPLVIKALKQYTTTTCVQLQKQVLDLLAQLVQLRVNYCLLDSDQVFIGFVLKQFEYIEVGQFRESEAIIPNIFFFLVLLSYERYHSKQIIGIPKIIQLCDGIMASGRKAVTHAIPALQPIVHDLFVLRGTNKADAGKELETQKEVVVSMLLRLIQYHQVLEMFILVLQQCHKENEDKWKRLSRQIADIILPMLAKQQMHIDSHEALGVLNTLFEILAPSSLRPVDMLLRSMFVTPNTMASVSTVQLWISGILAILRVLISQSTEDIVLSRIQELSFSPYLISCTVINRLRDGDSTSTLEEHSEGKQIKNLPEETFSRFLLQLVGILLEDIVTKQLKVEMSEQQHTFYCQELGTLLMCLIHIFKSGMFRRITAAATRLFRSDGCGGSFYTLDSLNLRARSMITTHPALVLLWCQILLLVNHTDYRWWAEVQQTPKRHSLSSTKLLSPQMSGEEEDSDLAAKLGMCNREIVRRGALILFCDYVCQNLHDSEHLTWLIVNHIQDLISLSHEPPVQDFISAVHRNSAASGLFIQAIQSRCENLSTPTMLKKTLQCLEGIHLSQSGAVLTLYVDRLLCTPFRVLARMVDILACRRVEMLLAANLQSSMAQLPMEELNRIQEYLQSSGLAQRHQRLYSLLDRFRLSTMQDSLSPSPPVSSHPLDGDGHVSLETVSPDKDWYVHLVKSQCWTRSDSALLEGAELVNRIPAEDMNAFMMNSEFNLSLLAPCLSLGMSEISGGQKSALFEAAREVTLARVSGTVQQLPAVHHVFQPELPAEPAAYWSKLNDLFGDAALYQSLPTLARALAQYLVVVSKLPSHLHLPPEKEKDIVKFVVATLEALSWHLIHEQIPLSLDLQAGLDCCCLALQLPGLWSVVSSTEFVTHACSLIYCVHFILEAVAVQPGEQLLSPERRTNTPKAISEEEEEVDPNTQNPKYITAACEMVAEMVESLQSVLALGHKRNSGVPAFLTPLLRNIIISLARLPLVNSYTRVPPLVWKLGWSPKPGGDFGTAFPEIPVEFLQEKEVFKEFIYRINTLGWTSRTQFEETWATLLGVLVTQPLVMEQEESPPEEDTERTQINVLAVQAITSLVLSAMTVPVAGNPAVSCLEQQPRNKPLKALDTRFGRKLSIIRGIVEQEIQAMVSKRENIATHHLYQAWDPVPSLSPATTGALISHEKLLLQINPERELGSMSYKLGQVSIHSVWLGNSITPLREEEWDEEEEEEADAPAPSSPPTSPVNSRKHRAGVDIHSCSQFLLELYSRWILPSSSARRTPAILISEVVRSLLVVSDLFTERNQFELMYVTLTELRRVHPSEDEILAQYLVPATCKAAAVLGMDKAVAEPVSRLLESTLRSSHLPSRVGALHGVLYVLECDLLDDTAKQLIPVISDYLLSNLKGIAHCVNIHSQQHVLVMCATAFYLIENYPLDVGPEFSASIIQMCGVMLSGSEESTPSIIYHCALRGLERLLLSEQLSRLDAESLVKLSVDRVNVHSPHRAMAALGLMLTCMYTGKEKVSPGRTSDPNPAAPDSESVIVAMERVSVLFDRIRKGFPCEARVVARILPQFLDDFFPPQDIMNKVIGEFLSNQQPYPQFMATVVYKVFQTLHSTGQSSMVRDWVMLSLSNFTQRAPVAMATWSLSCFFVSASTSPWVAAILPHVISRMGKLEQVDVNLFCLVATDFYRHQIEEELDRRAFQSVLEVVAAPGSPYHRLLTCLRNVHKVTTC
compound,measurement,value
COC[C@@H]([C@H](O)[C@H](O)C(=O)NCC[C@H](C)c1nc(/C=C/C[C@@H]2O[C@]3(C[C@@H](O)[C@@H]2C)O[C@H]([C@H](C[C@H](O)[C@H](C)[C@H](O)[C@H](C)/C=C(C)/C(C)=C/C=C/C(C)=C\C#N)OC)[C@H](OP(=O)(O)O)C3(C)C)co1)N(C)C,Potency,1120 nM (active)
